# Assay results published in paper PMC8384837, “Expanding the binding specificity for RNA recognition by a PUF domain”.
# Key:
# Test in all cases: yeast three-hybrid, YBZ-1, SC-Leu-His + 0.5 mM 3-AT, 4 days
# Settings in all cases: tags: N-Gal4 AD-HA kept; label: inside an RPR1-promoter hybrid RNA with tandem MS2 sites; ssRNA
# PUM1 PUF domain R5-AAD = PUM1 PUF domain R5-AAD (Homo sapiens, UniProt Q14671 828-1176, C1007A;R1008A;Q1011D)
# Outline: (§1)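 A centromeric plasmid in strain YBZ-1 co-expressed Pumilio-1 PUF domain libraries, randomized at the three base-contacting residues of each repeat, with matching RNA elements; the strain carries a LexA–MS2 coat fusion and a HIS3 reporter. After four days on SC-Leu (input) or SC-Leu-His + 0.5 mM 3-AT (selection), the repeat regions were PCR-amplified and Illumina-sequenced. The interaction score is the log change in variant frequency from input to selection, using log2 and a pseudocount of 1 where absent.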
# PUM1 PUF domain R4-DWM = PUM1 PUF domain R4-DWM (Homo sapiens, UniProt Q14671 828-1176, N971D;H972W;Q975M)
# Outline: as §1
# PUM1 PUF domain R3-WYS = PUM1 PUF domain R3-WYS (Homo sapiens, UniProt Q14671 828-1176, C935W;R936Y;Q939S)
# Outline: as §1
# PUM1 PUF domain R3-FIG = PUM1 PUF domain R3-FIG (Homo sapiens, UniProt Q14671 828-1176, C935F;R936I;Q939G)
# Outline: as §1
# PUM1 PUF domain R6-FWV = biological target: T1, PUM1 PUF domain R6-FWV (Homo sapiens, UniProt Q14671 828-1176, N1043F;Y1044W;Q1047V)
# T1 sequence: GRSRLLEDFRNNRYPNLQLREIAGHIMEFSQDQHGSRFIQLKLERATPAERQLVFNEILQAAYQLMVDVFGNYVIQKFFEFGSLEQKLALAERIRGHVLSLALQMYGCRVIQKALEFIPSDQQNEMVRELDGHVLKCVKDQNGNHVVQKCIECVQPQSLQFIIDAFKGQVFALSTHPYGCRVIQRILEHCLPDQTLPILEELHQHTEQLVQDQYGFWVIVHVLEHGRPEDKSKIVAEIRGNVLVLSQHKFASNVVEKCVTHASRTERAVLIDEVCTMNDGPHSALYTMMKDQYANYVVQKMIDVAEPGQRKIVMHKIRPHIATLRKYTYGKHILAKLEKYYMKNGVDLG
# Outline: as §1
# PUM1 PUF domain R8-RRV = PUM1 PUF domain R8-RRV (Homo sapiens, UniProt Q14671 828-1176, N1122R;Y1123R;Q1126V)
# Outline: as §1
# PUM1 PUF domain R3-DHL = PUM1 PUF domain R3-DHL (Homo sapiens, UniProt Q14671 828-1176, C935D;R936H;Q939L)
# Outline: as §1
# PUM1 PUF domain R3-TYH = PUM1 PUF domain R3-TYH (Homo sapiens, UniProt Q14671 828-1176, C935T;R936Y;Q939H)
# Outline: as §1
# PUM1 PUF domain R5-ASR = PUM1 PUF domain R5-ASR (Homo sapiens, UniProt Q14671 828-1176, C1007A;R1008S;Q1011R)
# Outline: as §1
# PUM1 PUF domain R5-WSR = PUM1 PUF domain R5-WSR (Homo sapiens, UniProt Q14671 828-1176, C1007W;R1008S;Q1011R)
# Outline: as §1
sequence,measurement,setting,value
GGCUAGAACUAGUGGAUCCCCCGGCGCCCGGCGGCUCGAGCCCGGGUAAGUGUGAAUAGUCUGCAUGCCGCCGGGCGCCAUGCCUGCAGGUCGACUCUAGAAAACAUG,binding signal,PUM1 PUF domain R5-AAD,2.97 log2 enrichment (interaction score)
GGCUAGAACUAGUGGAUCCCCCGGCGCCCGGCGGCUCGAGCCCGGGUAAGUGUACAUAGUCUGCAUGCCGCCGGGCGCCAUGCCUGCAGGUCGACUCUAGAAAACAUG,binding signal,PUM1 PUF domain R4-DWM,4.24 log2 enrichment (interaction score)
GGCUAGAACUAGUGGAUCCCCCGGCGCCCGGCGGCUCGAGCCCGGGUAAGUGUAAGUAGUCUGCAUGCCGCCGGGCGCCAUGCCUGCAGGUCGACUCUAGAAAACAUG,binding signal,PUM1 PUF domain R3-WYS,2.89 log2 enrichment (interaction score)
same,binding signal,PUM1 PUF domain R3-FIG,3.51 log2 enrichment (interaction score)
GGCUAGAACUAGUGGAUCCCCCGGCGCCCGGCGGCUCGAGCCCGGGUAAGUGUAAAUAGUCUGCAUGCCGCCGGGCGCCAUGCCUGCAGGUCGACUCUAGAAAACAUG,binding signal,PUM1 PUF domain R6-FWV,4.97 log2 enrichment (interaction score)
same,binding signal,PUM1 PUF domain R4-DWM,6.03 log2 enrichment (interaction score)
same,binding signal,PUM1 PUF domain R8-RRV,0.86 log2 enrichment (interaction score)
same,binding signal,PUM1 PUF domain R3-DHL,3.42 log2 enrichment (interaction score)
same,binding signal,PUM1 PUF domain R3-TYH,2.88 log2 enrichment (interaction score)
GGCUAGAACUAGUGGAUCCCCCGGCGCCCGGCGGCUCGAGCCCGGGUAAGUGUUAAUAGUCUGCAUGCCGCCGGGCGCCAUGCCUGCAGGUCGACUCUAGAAAACAUG,binding signal,PUM1 PUF domain R5-ASR,1.28 log2 enrichment (interaction score)
GGCUAGAACUAGUGGAUCCCCCGGCGCCCGGCGGCUCGAGCCCGGGUAAGCGUAAAUAGUCUGCAUGCCGCCGGGCGCCAUGCCUGCAGGUCGACUCUAGAAAACAUG,binding signal,PUM1 PUF domain R8-RRV,2.4 log2 enrichment (interaction score)
GGCUAGAACUAGUGGAUCCCCCGGCGCCCGGCGGCUCGAGCCCGGGUAAGUGUCAAUAGUCUGCAUGCCGCCGGGCGCCAUGCCUGCAGGUCGACUCUAGAAAACAUG,binding signal,PUM1 PUF domain R5-ASR,5.07 log2 enrichment (interaction score)
same,binding signal,PUM1 PUF domain R5-WSR,5.87 log2 enrichment (interaction score)
